{"source": "paper PMC4336329", "about": "(PLoS ONE, 2015)", "note": "About 14,000 (4.5%) of roughly 310,000 compounds showed an effect of 50% or more. The effect is printed as a negative number. The list comes from a sample in which strong results are over-represented; it also holds similar structures and randomly drawn compounds.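 Also: peak tail current of the secondary pulse compared with the same well before compound.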"}
{"target": "human ether-à-go-go-related gene (hERG) potassium channel (human, UniProt Q12809)", "sequence (Q12809 whole entry, looked up)": "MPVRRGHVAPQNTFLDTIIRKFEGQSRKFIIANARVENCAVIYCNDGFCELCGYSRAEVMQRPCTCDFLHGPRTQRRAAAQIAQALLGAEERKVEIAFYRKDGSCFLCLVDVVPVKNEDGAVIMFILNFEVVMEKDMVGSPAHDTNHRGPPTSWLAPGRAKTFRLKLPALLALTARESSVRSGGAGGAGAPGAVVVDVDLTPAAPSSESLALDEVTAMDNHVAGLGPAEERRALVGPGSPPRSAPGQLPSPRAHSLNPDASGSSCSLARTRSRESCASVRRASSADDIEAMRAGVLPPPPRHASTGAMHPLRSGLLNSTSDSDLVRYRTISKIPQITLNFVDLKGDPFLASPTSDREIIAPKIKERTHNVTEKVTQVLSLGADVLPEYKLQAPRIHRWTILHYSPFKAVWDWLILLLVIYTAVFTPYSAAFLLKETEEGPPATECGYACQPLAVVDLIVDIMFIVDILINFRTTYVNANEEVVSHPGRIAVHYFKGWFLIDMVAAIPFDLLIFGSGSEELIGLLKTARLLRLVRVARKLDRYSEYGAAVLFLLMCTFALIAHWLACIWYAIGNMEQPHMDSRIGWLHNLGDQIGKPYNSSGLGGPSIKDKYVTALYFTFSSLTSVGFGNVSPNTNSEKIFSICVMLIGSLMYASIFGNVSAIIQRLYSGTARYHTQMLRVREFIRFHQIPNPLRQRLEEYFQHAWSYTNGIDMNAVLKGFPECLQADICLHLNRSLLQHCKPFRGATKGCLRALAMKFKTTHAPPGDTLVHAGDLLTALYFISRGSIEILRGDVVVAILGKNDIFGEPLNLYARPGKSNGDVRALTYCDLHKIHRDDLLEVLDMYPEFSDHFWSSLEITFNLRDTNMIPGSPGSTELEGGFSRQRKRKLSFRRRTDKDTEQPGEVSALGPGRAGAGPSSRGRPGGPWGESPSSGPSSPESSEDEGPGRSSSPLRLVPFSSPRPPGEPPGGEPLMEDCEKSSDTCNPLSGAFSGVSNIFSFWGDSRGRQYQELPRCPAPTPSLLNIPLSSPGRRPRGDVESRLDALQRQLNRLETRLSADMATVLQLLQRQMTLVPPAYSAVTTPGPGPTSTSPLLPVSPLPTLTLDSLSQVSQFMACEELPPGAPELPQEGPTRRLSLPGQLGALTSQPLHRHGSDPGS", "assay": "primary screen, population patch clamp on CHO cells stably expressing hERG; higher = less effect of the substance", "units": {"hERG current change (%, negative = inhibition) at 10uM": "%"}}
{"smiles": "CC(=O)c1cc2c(cc1NC(=O)c1cnc(C)cn1)OCO2", "hERG current change (%, negative = inhibition) at 10uM": 4.22}
{"smiles": "O=C(C1CCN(Cc2ccc(F)cc2)CC1)N1CCN(C/C=C/c2ccccc2)CC1.O=C(O)C(=O)O", "hERG current change (%, negative = inhibition) at 10uM": -63.6}
{"smiles": "COc1ccc(-c2cc(=O)oc3cc(OCC(=O)N4C[C@H]5C[C@@H](C4)c4cccc(=O)n4C5)ccc23)cc1", "hERG current change (%, negative = inhibition) at 10uM": -53.5}
{"smiles": "Cc1ccc(C)c2[nH]c(=O)c(CN(CC3CCCO3)C(=S)NCc3ccco3)cc12", "note": "(stereo not drawn)", "hERG current change (%, negative = inhibition) at 10uM": -24.3}
{"smiles": "COc1cc(Nc2nc(SCC#N)nc3ccccc23)cc(OC)c1OC", "hERG current change (%, negative = inhibition) at 10uM": -32}
{"smiles": "Cl.O=C(OCCN1CCOCC1)c1cccs1", "hERG current change (%, negative = inhibition) at 10uM": 6.58}
{"smiles": "Cc1[nH]c(-c2ccc(F)cc2)cc1C(=O)N1CCN(c2ccccc2F)CC1", "hERG current change (%, negative = inhibition) at 10uM": -70.3}
{"smiles": "COCC(C)n1c(C)cc(C(=O)CSc2cc(C)c3ccccc3n2)c1C", "note": "(stereo not drawn)", "hERG current change (%, negative = inhibition) at 10uM": 4.64}
{"smiles": "CCN(CC1CCCO1)C(=O)c1cc(COc2ccc(OC)cc2Cl)on1", "note": "(stereo not drawn)", "hERG current change (%, negative = inhibition) at 10uM": -5.59}
{"smiles": "CCn1c(CN2CCN(c3ccc(Cl)cc3)CC2)nc2ccccc21", "hERG current change (%, negative = inhibition) at 10uM": -55.3}
{"smiles": "CCOCCCNC(=O)c1cc(Cl)c(NC(=O)C2=C(C)OCCS2)cc1OC", "hERG current change (%, negative = inhibition) at 10uM": -9.78}
{"smiles": "CCOC(=O)c1ccc(Nc2c(OCC)c(=O)c2=O)cc1", "hERG current change (%, negative = inhibition) at 10uM": -15.4}
{"smiles": "CCN(CC)CCn1c(=S)[nH]c2cc(C(=O)NCc3ccc(C)cc3)ccc2c1=O", "hERG current change (%, negative = inhibition) at 10uM": -57.9}
{"smiles": "O=C(c1ccc(Cn2c(=S)[nH]c3ccccc3c2=O)cc1)N1CCN(c2ccccn2)CC1", "hERG current change (%, negative = inhibition) at 10uM": 8.99}
{"smiles": "O=C(Nc1ncccc1O)c1ccc(Cl)c(S(=O)(=O)N2CCCCC2)c1", "hERG current change (%, negative = inhibition) at 10uM": -16.1}
{"smiles": "CCCN(CCC)Cc1c(C(=O)OCC)nnn1-c1nonc1N", "hERG current change (%, negative = inhibition) at 10uM": -12.7}
{"smiles": "CCCc1nc(N2CCCC2)c(C#N)c2c1CCCC2", "hERG current change (%, negative = inhibition) at 10uM": 4.06}
{"smiles": "CC1(OC(=O)C2CCCC2)C(=O)C=C2C=C(c3ccsc3)N(CC3CC3)C=C2C1=O", "note": "(stereo not drawn)", "hERG current change (%, negative = inhibition) at 10uM": -11.8}
{"smiles": "COc1ccc(Nc2nc(N)nc(CN(C)C3CCCCC3)n2)cc1", "hERG current change (%, negative = inhibition) at 10uM": -57.5}
{"smiles": "CSc1nc(-c2ccccc2)nn1S(=O)(=O)c1ccccc1", "hERG current change (%, negative = inhibition) at 10uM": 7}
{"smiles": "O=C1CC(c2ccccc2)CC(O)=C1C=NC1CCCCCC1", "note": "(stereo not drawn)", "hERG current change (%, negative = inhibition) at 10uM": 6.58}
{"smiles": "O=C(Nc1nc2ccc(F)cc2s1)C1CC(=O)N(c2ccc3c(c2)OCCO3)C1", "note": "(stereo not drawn)", "hERG current change (%, negative = inhibition) at 10uM": -8.48}
{"smiles": "O=C(NCCN1CCOCC1)c1cccc(Cl)c1", "hERG current change (%, negative = inhibition) at 10uM": -1.9}
{"smiles": "O=C(Cn1cc[n+](Cc2ccccc2)c1)c1ccc([N+](=O)[O-])cc1.[Br-]", "hERG current change (%, negative = inhibition) at 10uM": -23.7}
{"smiles": "CCCN1C2=NCCCN2c2ccccc21.Cl", "hERG current change (%, negative = inhibition) at 10uM": -9.58}
{"smiles": "Cc1c(NC(=O)CN2CCC(C(N)=O)CC2)cccc1[N+](=O)[O-]", "hERG current change (%, negative = inhibition) at 10uM": 26.4}
{"smiles": "CN1CCN(CC(=O)Nc2c(C(=O)c3ccccc3)oc3ccccc23)CC1", "hERG current change (%, negative = inhibition) at 10uM": -78.9}
{"smiles": "COc1ccc(C(=O)C2CCCN(Cc3sc(N4CCCC4)nc3Cl)C2)c(OC)c1", "note": "(stereo not drawn)", "hERG current change (%, negative = inhibition) at 10uM": -49.7}
{"smiles": "COc1ccc(C)cc1S(=O)(=O)NCC(c1ccc2c(c1)OCO2)N1CCOCC1", "note": "(stereo not drawn)", "hERG current change (%, negative = inhibition) at 10uM": -13.6}
{"smiles": "Cc1ccc(N2CC(C(=O)N3CCC(C(=O)NC(C)(C)C)CC3)CC2=O)cc1", "note": "(stereo not drawn)", "hERG current change (%, negative = inhibition) at 10uM": 20.2}
{"smiles": "CN(CC(=O)Nc1c(Cl)cccc1Cl)C(=O)C1CCN(C(=O)Nc2ccccc2)CC1", "hERG current change (%, negative = inhibition) at 10uM": 11.5}
{"smiles": "COc1cccc(N2CCN(C(=O)c3ccc(CS(=O)Cc4ccc(C)cc4)o3)CC2)c1", "note": "(stereo not drawn)", "hERG current change (%, negative = inhibition) at 10uM": -11.4}
{"smiles": "CSCC[C@H](NC(=O)[C@@H]1CSC2c3ccccc3C(=O)N21)C(=O)N1CCC[C@H]1CO", "note": "(stereo partly drawn)", "hERG current change (%, negative = inhibition) at 10uM": 1.52}
{"smiles": "COc1ccccc1NC(=O)C1CCCN(c2cc(C)nc3ncnn23)C1", "note": "(stereo not drawn)", "hERG current change (%, negative = inhibition) at 10uM": -20.8}
{"smiles": "O=C(Nc1ccccc1N1CCN(C(=O)c2ccc(Cl)cc2)CC1)c1cccnc1", "hERG current change (%, negative = inhibition) at 10uM": -73.2}
{"smiles": "CCOC(=O)N1CCC(N2CCN(c3ccccc3)CC2)CC1.Cl", "hERG current change (%, negative = inhibition) at 10uM": -21.4}
{"smiles": "Cn1c(SCC(=O)N/N=C/C=C/c2ccco2)nc2ccccc21", "hERG current change (%, negative = inhibition) at 10uM": -42.9}
{"smiles": "C/C=C/c1ccc(OCC(=O)N2CCc3cc(OC)c(OC)cc3C2)c(OC)c1", "hERG current change (%, negative = inhibition) at 10uM": -12.4}
{"smiles": "Clc1ccc(CO/N=C/c2cccs2)cc1", "hERG current change (%, negative = inhibition) at 10uM": 12.4}
{"smiles": "Cl.O=C1CC[C@@]2(O)[C@H]3Cc4ccc(O)c5c4[C@@]2(CCN3CC2CC2)[C@H]1O5", "hERG current change (%, negative = inhibition) at 10uM": 0.91}
{"smiles": "N#CCCn1c(=S)[nH]c2ccccc21", "hERG current change (%, negative = inhibition) at 10uM": 12.9}
{"smiles": "O=C(Nc1ccc(F)cc1)C1CCN(C(=O)c2ccc(F)cc2)CC1", "hERG current change (%, negative = inhibition) at 10uM": -37.4}
{"smiles": "O=C(CN1CCC2(CC1)OCCO2)c1ccc2cc[nH]c2c1", "hERG current change (%, negative = inhibition) at 10uM": -15.2}
{"smiles": "O=C(NCc1ccco1)c1cc2nc(-c3cccs3)cc(C(F)(F)F)n2n1", "hERG current change (%, negative = inhibition) at 10uM": -17.6}
{"smiles": "COc1ccc(C/C(N)=N/OC(=O)c2cccc([N+](=O)[O-])c2)cc1", "hERG current change (%, negative = inhibition) at 10uM": -44.2}
